# Measured values from PubChem BioAssay (NCI).
# This is part of a sample that, as a whole, favours compounds with a hit. Of some 83,000 tested, about 20% had one in any assay.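 The test compound was applied at a single concentration to cells in 96-well plates for 48 hours, and percent growth was recorded.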 Unmarked numbers belong to inactive results. Activity calls are given as the source filed them.
# Tested on: NCI/ADR-RES ovarian
# Test: NCI-60 one-dose screen, 48 h (100 = growth as untreated, 0 = no growth, -100 = all killed)
# Settings: 10 µM unless noted
# Protocol: Growth inhibition of the NCI/ADR-RES human […] tumor cell line is measured as a screen for anti-cancer activity. Cells are grown in 96 well plates and exposed to the test compound for 48 hours. Compounds are tested at a single concentration, which is 10^-5 M for most compounds. The reported endpoint is percent growth (GI% or GIPRCNT), where numbers from 0 - 100% represent growth inhibition, and numbers from -100% - 0 represent cell death. For example, a value of 40 represents 60% growth inhibition. A value of 0 means no net growth occurred over the course of the experiment. A value of -40 indicates 40% of cells at the beginning of the experiment died by the end of the experiment. A value of -100 means all cells are dead at the end of the experiment.
# NCI-60 Human Tumor Cell Lines Screen was performed using the standard one-dose NCI protocol, which is described in more detail at https://dtp.cancer.gov/discovery_development/nci-60/default.htm.
# Compounds with GIPRCNT values below 10 were considered active. Activity score was based on GIPRCNT using the following formula: […]
# Score is 0 for GIPRCNT values of 100 or above, 50 for GIPRCNT values of 0, and 100 for GIPRCNT values of -100.
row,SMILES,growth
1,Cc1ccc(C(=O)/C(=C\c2ccc([N+](=O)[O-])cc2)S(=O)Cc2ccc(F)cc2)cc1 (stereo not given),26.8%
2,CCCOc1ccc(/C=N/Nc2cc(C)nc3ccc(Br)cc23)cc1,97.2%
3,Cc1cccc(NC(=O)Nc2ccc(-c3ccc4c(c3)NC(=O)/C4=C\c3ccc[nH]3)cc2)c1,93.8%
4,COc1cc(C2C3=C(COC3=O)N(CCO)c3cc4c(cc32)CCC4)cc(OC)c1OC (stereo not given),-74.5% (active)
5,CC1(C)CC(=O)C2=C(C1)N(c1ccc(F)cc1F)C(N)=C(C#N)C2c1cc(Br)ccc1F (stereo not given),85.7%
6,O=C(NCCNc1nccc(-c2c(-c3cccc(F)c3)nc3sccn23)n1)c1ccc(Cl)cc1,74.3%
7,O=S(=O)(NCCNc1nccc(-c2c(-c3cccc(F)c3)nc3sccn23)n1)c1ccc(Cl)cc1,67.7%
8,C#CCNC(=O)c1cccc2c1cc(C)n2-c1nc2c(c(NCc3ccccc3)n1)CCCC2,1.28% (active)
9,Cc1cnc(C(=O)Nc2nc3ccc(S(=O)(=O)Nc4ccc(C5(C(F)(F)F)CC5)cc4)cc3[nH]2)cn1,15.8%
10,N#CC1=C(N)Oc2c(ccc3ccccc23)C1c1ccccc1Cl (stereo not given),-0.548% (active)
11,COC(=O)C(CC=O)C(=O)C(=O)Nc1cccc(C(F)(F)F)c1 (stereo not given),107%
12,COC(=O)C(OC(C)=O)C(OC(C)=O)c1ccc(OC)c(OC)c1 (stereo not given),94.1%
13,CCOC(=O)/C(C#N)=C1/NNC(=Nc2cccnc2)S1,105%
14,CC(=O)O[C@@H]1C2CCC3C(CC[C@@]4(C)C3CC[C@@H]4C(C)N(C)C)[C@@]2(C)CC[C@@H]1NC(=O)C=C(C)C (stereo not given in full),37.6%
15,C=C(C)[C@@H]1CC[C@]2(C(=O)N3CCN(C)CC3)CC[C@]3(C)[C@H](CC[C@@H]4[C@@]5(C)C/C(=C/c6ccncc6)C(=O)C(C)(C)[C@@H]5CC[C@]43C)[C@@H]12,57.9%
16,Cc1nn(-c2ccccc2)c(Oc2c(Cl)cccc2Cl)c1/C=N/N=c1\sc2ccccc2n1C,56.1%
17,COc1ccc(C(=O)C2C(C#N)C(C#N)C3C=Cc4ccccc4N32)cc1 (stereo not given),-7.8% (active)
18,COc1ccc(C(=O)c2cc(C)c(OC)c(C)c2)c(OC)c1OC(=O)C(Cl)Cl,-3.92% (active)
19,CN[C@@H](C)C(=O)N[C@H]1CCS[C@H]2CC(C)(C)[C@@H](C(=O)N[C@H]3c4ccccc4C[C@H]3OCC#CC#CCO[C@@H]3Cc4ccccc4[C@@H]3NC(=O)[C@H]3N4C(=O)[C@@H](NC(=O)[C@H](C)NC)CCS[C@H]4CC3(C)C)N2C1=O,109%
20,CCNC(=O)Oc1ccc(/C(=C(\C)c2ccccc2)c2ccc(OCCN3CCCCC3)cc2)cc1,66.8%

row,SMILES,growth
1,CCCCCOc1ccc(/C=N/Nc2cc(C)nc3ccc(Cl)cc23)cc1,53.5%
2,O=C(/C(=C\c1ccc([N+](=O)[O-])cc1)S(=O)Cc1ccc(F)cc1)c1ccc(F)cc1 (stereo not given),20.7%
3,CC(C)c1ccc(Nc2ccc3c(OCCCN4CCN(C)CC4)cccc3n2)cc1,82%
4,COc1cc2nc(-c3ccc(Cl)cc3)cc(OCCCN3CCC(O)CC3)c2cc1OC,44.6%
5,O=S(=O)(NCCCNc1nccc(-c2c(-c3cccc(F)c3)nc3sccn23)n1)c1cccc2ccccc12,47.1%
6,COc1ccc(NC(N)=NCCCOc2ccc(F)cc2)cc1,99%
7,COc1ccc(CNCCN2C(=O)c3ccc4c5c(ccc(c35)C2=O)C(=O)N(CCNCc2ccc(OC)c(OC)c2OC)C4=O)c(OC)c1OC,-3.82% (active)
8,C=C(CBr)[C@@H]1CC[C@]2(COC(C)=O)CC[C@]3(C)[C@H](CC[C@@H]4[C@@]5(C)CCCNC(C)(C)[C@@H]5CC[C@]43C)[C@@H]12,48.9%
9,Cc1ccc(-n2nc3c(c(C#N)c2=O)CC(c2ccccc2[N+](=O)[O-])C([N+](=O)[O-])=C3O)cc1 (stereo not given),99.8%
10,O=C(Nc1ccccc1C(=O)N/N=C(\c1ccccc1)c1ccccn1)c1ccc(F)cc1,9.79% (active)
11,O=C(Cc1ccc(/C=C/C(=O)c2nccs2)cc1)Nc1ccccc1,101%
12,CCOC(=O)c1cc(C(=O)c2ccc(OC)c(OC)c2)n2c1ccc1ccccc12,91.5%
13,CC(=O)Nc1cccc(-c2ccc3c(c2)NC(=O)/C3=C\c2ccc[nH]2)c1,49.6%
14,NC1[C@H](c2c[nH]c3ccccc23)c2c([nH]c3ccccc23)[C@H]1c1c[nH]c2ccccc12 (stereo not given in full),81.7%
15,O=C1Nc2cc(Cl)ccc2/C1=C\c1c(-c2ccc(F)cc2)nc2ccccn12,-27.6% (active)
16,O=C(Nc1ccc(NC(=O)c2cc(=O)[nH]c3ccccc23)cc1)Nc1cccc(Cl)c1,94.9%
17,COc1cccc(-c2ccc3c(c2)NC(=O)/C3=C\c2ccc[nH]2)c1,40.4%
18,N#C/C(=C\c1c(-c2ccccc2)[nH]c2ccccc12)C(=O)c1ccc(Cl)cc1,-2.46% (active)
19,CCOC(=O)[C@@H](C)C[C@H](Cc1ccccc1)NC(=O)c1csc([C@@H](C[C@H](C(C)C)N(C)C(=O)[C@@H](NC(=O)[C@H]2C[C@H](O[Si](C)(C)C(C)(C)C)CCN2C)C(C)C)OC(C)=O)n1,-3.17% [9.25 µM] (active)
20,O=C(CCN1CCCC1)Nc1ccc2c(Nc3ccc(F)cc3)c3ccccc3nc2c1,33.8%
